Measurements from ChEMBL document CHEMBL3433997, “St. Jude Leishmania screening dataset” (2016).

Legend:
Format in all cases: functional
[1] = molecular target: Solute carrier family 2, facilitated glucose transporter member 1 (Homo sapiens) (UniProt P11166); experiment: ST_JUDE_LEISH: Cytotoxicity at 2uM final concentration against transgenic Leishmania Mexicana promastigotes LmGLUT1 that are glucose transport deficient and complemented with the human glucose transporter GLUT1. Activity is measured by DNA content using SYBR green in vitro
Sequence of Solute carrier family 2, facilitated glucose transporter member 1 (Homo sapiens) (P11166 whole entry): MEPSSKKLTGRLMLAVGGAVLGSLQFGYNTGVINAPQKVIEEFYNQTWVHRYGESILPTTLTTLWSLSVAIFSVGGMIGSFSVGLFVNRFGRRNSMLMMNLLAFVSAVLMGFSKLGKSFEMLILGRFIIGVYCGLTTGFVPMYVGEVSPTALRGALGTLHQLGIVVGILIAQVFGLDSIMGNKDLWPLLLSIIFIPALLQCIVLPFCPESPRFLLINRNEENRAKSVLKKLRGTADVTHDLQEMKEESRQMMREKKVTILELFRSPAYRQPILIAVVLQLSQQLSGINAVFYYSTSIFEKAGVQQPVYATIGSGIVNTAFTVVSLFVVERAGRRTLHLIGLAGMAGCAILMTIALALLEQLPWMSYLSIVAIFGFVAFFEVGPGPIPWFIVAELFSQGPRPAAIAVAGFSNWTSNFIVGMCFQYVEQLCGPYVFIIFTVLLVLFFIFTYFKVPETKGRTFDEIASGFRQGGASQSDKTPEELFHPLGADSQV

[2] = molecular target: Hexose transporter 1 (Plasmodium falciparum) (UniProt O97467); experiment: ST_JUDE_LEISH: Cytotoxicity at 2uM final concentration against transgenic Leishmania Mexicana promastigotes LmPfHT that are glucose transport deficient and complemented with the Plasmodium falciparum hexose transporter. Activity is measured by DNA content using SYBR green in vitro
[3] = molecular target: Glucose transporter (Leishmania mexicana) (UniProt O61059); experiment: ST_JUDE_LEISH: Cytotoxicity at 2uM final concentration against transgenic Leishmania Mexicana promastigotes LmGT2 that are glucose transport deficient and complemented with the L. Mexicana glucose transporter 2. Activity is measured by DNA content using SYBR green in vitro

Structure (SMILES) | inhibition [1] [%] | inhibition [2] [%] | inhibition [3] [%]
CC(=O)Nc1ccc(OCCCCN(Cc2ccccc2C(F)(F)F)c2ccc(C(F)(F)F)c(C#N)c2)c(Cl)c1 | 0.27 | 3.28 | 0.64
COc1ccc(-c2ccc3c(-c4cccc(S(C)(=O)=O)c4)cnc(N)c3c2)cc1 | 0.83 | 1 | 0.45
COc1ccc2ncc(F)c(CCN3CCC4(CC3)COC(c3cc5c(cn3)OCCO5)=N4)c2n1 | 10.3 | 7.42 | -0.24
O=C(Cc1cn(-c2ccccc2)nc1-c1ccc(Cl)cc1)Nc1nccs1 | 7.92 | 8.35 | 7.98
O=C(/C=C/c1ccc(Cl)c(Cl)c1)NCCCCN1CCCN(C(=O)Nc2cc(Cl)cc(Cl)c2)CC1 | 0.48 | 0.76 | 0.06
O=C(Nc1cccc(OCc2ccccc2)c1)c1ccc(CN2CCC(Cc3ccccc3)CC2)cc1 | -0.83 | -1.67 | -0.42
COc1cc(OC)c(OC)cc1CN1CCC2(CC1)CN(Cc1ccc(Cl)c(Cl)c1)C(=O)O2 | 10.3 | 9.41 | 8.16
CC(C)(C)c1ccc(NC(=O)c2cccc(CN3CCCN(Cc4cccc(C#N)c4)CC3)c2)cc1 | 5.1 | 1.26 | 0.63
O=C(Nc1ccc(-c2ccc(-c3nc4ccccc4[nH]3)s2)cc1)Nc1ccc(F)c(F)c1F | 0.57 | -1.5 | -0.77
CC(C)(C)OC(=O)N(Cc1cc(-n2nnnc2C(F)(F)F)ccc1O)[C@H]1CCCN(C(=O)OC(C)(C)C)[C@H]1c1ccccc1 | -0.38 | -2.92 | -3.2
CCN(C)c1cc(C(=O)N[C@@H](Cc2ccccc2)[C@H](O)CNC(C)(C)c2cccc(OC)c2)cc(N2CCCC2=O)c1 | 1.69 | 0.79 | 4.41
CCOC(=O)NC1=NC(C)(C)N(OCCCOc2cc(Cl)c(Cl)cc2Cl)C(NC(=O)OCC)=N1 | 2.08 | 0.27 | 1.36
CN(C)c1ccc(-c2csc(C(=O)NC3CCCCN(Cc4ccc(C(C)(C)C)cc4)C3)c2)cc1 (centres undefined) | -1.22 | -0.61 | 1.96
COc1ccc(N2CCN(c3nc(Nc4ccc(NC(C)=O)cc4)nc(N4CCCC4)n3)CC2)cc1 | 0.68 | 1.16 | 5.96
CC(=O)Nc1csc(-c2cnc(/C=C(\C)C[C@@H]3OC[C@H](C[C@@H]4O[C@H]4[C@@H](C)[C@H](C)O)[C@@H](O)[C@H]3O)o2)c1 | 3.6 | 4.42 | 2.39
COc1ccc2nccc([C@@H](O)CN3CCC(NCc4cc5ccccc5[nH]4)CC3)c2c1 | 17 | 23.5 | 4.85
Clc1ccc(Cc2nc3ccccc3[nH]2)cc1Cl | 4.81 | 4.08 | 4.23
Cc1c[nH]c2ccc(/C=C/C(=O)NC3CCC(CCN4CCc5ccc(C#N)cc5CC4)CC3)cc12 (centres undefined) | 5.06 | 5.55 | 0.32
Cc1cc(NC(=O)Nc2ccc(C(C)(C)C)cc2)c2ccccc2n1 | 1.18 | 3.8 | -3.31
O=C(NCCN1CCOCC1)c1ccc(N2CCC(Oc3ccc4ccccc4c3)CC2)nc1 | 7.02 | 6.04 | 6.12
CCCN(CCC)C(=O)c1cc(C(=O)N[C@@H](Cc2ccccc2)[C@H](O)CNCc2cccc(OC)c2)cc(N2CCCCS2(=O)=O)c1 | 4.58 | 5.76 | 5.14
Cc1nc(-c2ccc(-c3ccc(C(=O)Nc4ccc(I)c(OCC5CCCN5C)c4)cc3)c(C)c2)no1 (centres undefined) | 9.63 | 7.75 | 5.6
CC(=O)Nc1ccc(CCNC(C)Cc2ccc(C(=O)Nc3ccc(CC(C)NCCc4cccc(Cl)c4)cc3)cc2)cc1 (centres undefined) | 2.17 | -1.77 | 0.98
COc1ccc(CCNCCCCCNCCCc2ccc(Cl)cc2)cc1OC | -1.33 | -1.18 | 0.25
CCOc1ccc(Nc2ccc3nonc3c2S(=O)(=O)Nc2ccc(OCC)cc2)cc1 | -0.07 | -0.32 | -0.61
O=C(Nc1ccc(Cl)cc1)Nc1cccc(-c2cc(CNCCc3ccccc3)oc2-c2ccncc2)c1 | 5.78 | 2.56 | 3.77
O=[N+]([O-])c1nc(Br)n(Cc2ccc(Cl)cc2)n1 | 3.1 | 3.81 | 4.39
CCCC(=O)c1cnc2c(Oc3cc(Cl)ncn3)cccc2c1Nc1ccccc1C | 6.96 | 4.84 | 6.89
